Only some compounds are listed: those with a hit (about 2.4% of all), similar ones and a draw of the others.
POLB inh = inhibitors of human DNA polymerase beta; P06746; Pol beta primer extension/strand displacement, fluorescence kinetic; Potency, µM (highest dose often 114 µM), usual class: inhibitors; actives 1.3% (n = 340,000)
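Pol beta (10 nM) was preincubated with compound for 15 min at room temperature. The reaction was then started with 50 nM substrate and read immediately and after a further 10 min at room temperature.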
Pol iota inh = DNA polymerase iota (human) inhibition; Q9UNA4; Pol iota fluorescent replication assay, 10 min; Potency, µM (series often up to 115 µM), most hits filed as inhibitors; actives 1% (n = 390,000)
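Pol iota at 10 nM preincubated 15 min with compounds at room temperature; reaction started with fluorescent substrate, 50 nM final. Fluorescence read kinetically at 0 and 10 min; buffer-only wells as negative control.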
GLS inh = blocks human kidney-isoform glutaminase activity; GLS enzymatic activity, qHTS titration; Potency, µM (series often up to 45.5 µM), hits mostly inhibitors; actives 0.21% (n = 410,000); AID 624170
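Compounds were pin-transferred onto hKGA, after which L-glutamine (1 mM solution) and a detection mix of glutamate oxidase, HRP and Amplex Red were added. Initial and 30 min RT fluorescence reads were collected.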
Pol kappa inh-1 = inhibitors of human DNA polymerase kappa. Q9UBT6. purified Pol kappa, fluorescent DNA synthesis assay, 10 min. Potency, µM (top dose mostly 107 µM), usual class: inhibitors. actives 0.53% (n = 400,000). AID 588579
Target sequence (Q9UBT6 whole entry, looked up): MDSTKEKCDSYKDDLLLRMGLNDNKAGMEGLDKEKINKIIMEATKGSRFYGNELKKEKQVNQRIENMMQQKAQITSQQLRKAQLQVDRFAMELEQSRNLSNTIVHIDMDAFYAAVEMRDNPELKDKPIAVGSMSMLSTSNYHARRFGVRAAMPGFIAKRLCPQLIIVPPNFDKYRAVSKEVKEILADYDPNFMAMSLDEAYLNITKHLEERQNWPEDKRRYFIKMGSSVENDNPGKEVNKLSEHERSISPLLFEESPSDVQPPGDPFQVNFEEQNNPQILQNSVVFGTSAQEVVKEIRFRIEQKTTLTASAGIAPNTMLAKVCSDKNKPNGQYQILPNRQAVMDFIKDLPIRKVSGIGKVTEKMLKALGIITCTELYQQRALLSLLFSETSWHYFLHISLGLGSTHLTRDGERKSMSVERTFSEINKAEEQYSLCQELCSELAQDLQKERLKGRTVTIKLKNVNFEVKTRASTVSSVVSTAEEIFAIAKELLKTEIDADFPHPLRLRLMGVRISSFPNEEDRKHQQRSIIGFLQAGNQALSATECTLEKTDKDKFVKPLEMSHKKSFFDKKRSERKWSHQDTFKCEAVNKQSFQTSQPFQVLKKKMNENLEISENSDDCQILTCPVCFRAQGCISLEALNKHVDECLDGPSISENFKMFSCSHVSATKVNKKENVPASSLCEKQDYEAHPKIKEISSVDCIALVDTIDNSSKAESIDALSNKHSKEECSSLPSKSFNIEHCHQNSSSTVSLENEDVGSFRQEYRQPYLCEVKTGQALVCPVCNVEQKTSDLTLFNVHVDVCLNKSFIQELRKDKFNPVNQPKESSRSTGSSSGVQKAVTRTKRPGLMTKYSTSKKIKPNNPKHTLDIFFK
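First, compounds were pin-transferred onto 10 nM Pol kappa. After 15 min at room temperature, substrate was added to 50 nM final. Fluorescence was then measured kinetically at 0 and 10 min.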
Pol eta inh-1 = blocks human DNA polymerase eta activity; actives 1.2% (n = 390,000); recombinant Pol eta, fluorescent DNA replication assay; Potency, µM (highest dose often 114 µM), hits mostly inhibitors
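Pol eta at 10 nM preincubated with compounds 15 min at room temperature; reaction started with fluorescent substrate (50 nM final) and read kinetically at 0 and 10 min.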
KAT2A inh = GCN5L2 (KAT2A) acetyltransferase inhibition; GCN5L2 HAT assay, ThioGlo1 CoA-SH fluorescence; AID 504327; actives 0.21% (n = 390,000); Q92830; Potency, µM (top dose mostly 58.9 µM), actives largely listed as inhibitors
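GCN5L2 (20nM final) in 50mM HEPES, 0.1mM EDTA pH 7.5, 0.01% Tween-20 was preincubated 15 min at room temperature with compound, then given ThioGlo1 (50uM), H3(1-25) peptide (75uM) and acetyl-CoA (70uM); CoA-thiol fluorescence (Ex340/Em540) was read at 0 and 20 min.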
PGK validate = blocks T. brucei phosphoglycerate kinase; Potency, µM (highest dose often 57.5 µM), usual class: inhibitors; actives 79% (n = 500); shares compounds with Pol kappa inh-1; TbPGK coupled GAPDH assay, Kinase-Glo luminescence; also: nearly all actives have a fitted effect of over 65% in size
POLI cherry-pick = Confirm cherry-picked inhibitors of human polymerase iota. Potency, µM, most hits filed as inhibitors. shares compounds with Pol kappa inh-1. actives 77% (n = 1,500). Pol iota primer extension, TAMRA/BHQ fluorescence
GALK inh confirm = confirmation of human galactokinase (GALK) inhibitors | shares compounds with Pol eta inh-1 | purified GALK, Kinase-Glo ATP depletion luminescence | AID 2015 | actives 70% (n = 150) | Potency, µM (highest dose often 115 µM), actives largely listed as inhibitors
Redox cycling = counter-screen for GALK inhibitors: redox cycling H2O2 generation; Potency, µM (titrated, usually from 115 µM), actives largely listed as inhibitors; Phenol red-HRP H2O2 redox cycling, absorbance 600 nm; shares compounds with Pol eta inh-1; actives 40% (n = 150)
HEK293 viability = counter-screen for GALK inhibitors: HEK293 cell cytotoxicity; HEK-293 viability, ATP luminescence (CellTiter-Glo), 24/48 h; actives 10% (n = 170); shares compounds with Pol eta inh-1; Potency, µM (doses to about 46.1 µM), actives largely listed as inhibitors
Pol kappa inh-2 = confirmation of human DNA polymerase kappa inhibitors. shares compounds with Pol eta inh-1. purified Pol-kappa, fluorescent strand-displacement substrate. Potency, µM, hits mostly inhibitors. actives 76% (n = 920)
Pol eta inh-2 = Pol eta (human) inhibition, cherry-pick confirmation; shares compounds with Pol eta inh-1; Pol eta primer extension, TAMRA/BHQ fluorescence, 10 min; AID 720502; Potency, µM, usual class: inhibitors; actives 64% (n = 2,600)
A number is an active result; n = inactive; u = inconclusive; x = no result given; ! = a repeat was not active. Calls follow the shape of the dose curve; as a rule, active = well fitted curve in the direction sought with a large enough effect; inconclusive = small, poorly fitted or top-dose-only effect, or another doubt; inactive = no such curve, though single readings can be large; an effect the other way counts as inactive or inconclusive.

SMILES	POLB inh	Pol iota inh	GLS inh	Pol kappa inh-1	Pol eta inh-1	KAT2A inh	POLI cherry-pick	Pol eta inh-2	others
Nc1nc(=S)c2ncn(C3OC(CO)C(O)C3O)c2[nH]1 (stereo not given)	0.16µM	u	n	u	4µM	u	34	27	PGK validate=12µM;Pol kappa inh-2=15
Cc1cc(C)n2c(SCC(=O)N(CCC#N)c3ccc4c(c3)OCCO4)nnc2n1	x	x	n	x	20µM	x	27	48	Pol kappa inh-2=17
CC(C)CNC(=O)C1Nc2ccccc2C2C=CCC12 (stereo not given)	x	u	n	n	n	x	x	x
O=C(C[N+]1(CCO)CCOCC1)c1cccc2ccccc12	x	n	x	n	x	x	x	x
COCCOC(=O)c1[nH]c2c(c1C)C(=O)CC(c1ccc(F)cc1)C2 (stereo not given)	u	n	n	n	n	n	x	x
Cc1nc2ccc(C(=O)O)cc2c2c1CC(C)S2 (stereo not given)	22µM	5µM	u	32µM	2.5µM	n	19	9.5
C[n+]1cccc2cccc([O-])c21	28µM	1.6µM	u	u	22µM	u	24	43	GALK inh confirm=24µM;Redox cycling=12µM;HEK293 viability=n
O=C(O)Cc1ccc(S(=O)(=O)N2CCCC2)s1	x	u	u	79µM	7.1µM	n	47	30	Pol kappa inh-2=12
O=c1[nH]c(=S)c2n[nH]nc2[nH]1	x	n	x	n	x	x	x	x
O=C(c1ccc(COc2ccc3c(c2)CCC3)o1)N1CCN(c2ccccc2)CC1	x	n	n	n	n	x	x	x
O=C1/C(=C\c2ccc(O)cc2)SC(=S)N1c1cccnc1	u	u	n	n	u	n	u	x
C=CCn1c(SCC(=O)c2ccc(O)c(O)c2)nnc1-c1cccnc1	1.3µM	7.1µM	n	28µM	4µM	u	34	27	PGK validate=3.7µM
O=C1CCCC(O)=C1N=Nc1cccc(C(=O)O)c1	10µM	14µM	n	50µM	10µM	n	34	27
O=C(COc1ccc(/C=N/NC(=O)c2ccccc2O)cc1)Nc1ccc([N+](=O)[O-])cc1	n	u	n	n	u	n	34	60
Cc1nc(S/C(=C/c2ccc(-c3ccc(C(=O)O)cc3)o2)C(=O)O)n[nH]1	35µM	n	n	u	18µM	u	42	19
CC(=O)c1cccc(OCC(=O)N(C)CC(=O)NCc2ccco2)c1	x	7.9µM	13µM	35µM	3.2µM	n	15	5.4	PGK validate=3.3µM;Pol kappa inh-2=19
Cc1c(C(=O)O)cccc1-n1c(C)cc(C=O)c1C	16µM	25µM	n	u	6.3µM	n	30	19
CCn1c(CN2CCOCC2)nc2cc(NC(=O)c3cccc([N+](=O)[O-])c3)ccc21	n	n	n	n	n	n	x	x
C/C(N)=C(/C#N)C(=O)CSc1nnc(Nc2cccc(C)c2)s1	40µM	u	n	u	20µM	n	75	u
Cc1cccc(-n2c(C)nnc2SCC(=O)NC(C)c2ccco2)c1 (stereo not given)	x	u	x	n	x	x	x	x
NCC(O)c1ccc(O)c(O)c1 (stereo not given)	35µM	35µM	n	7.5µM	u	n	47	u
CN1CCC(N(Cc2cccs2)c2ccccc2)CC1	x	x	n	x	x	x	x	x
Cc1ccccc1/C=C/c1nc2ccccc2c(=O)[nH]1	22µM	u	n	u	u	n	47	85
C[C@@H]1O[C@@H](Oc2c(-c3cc(O)c(O)c(O)c3)oc3cc(O)cc(O)c3c2=O)[C@H](O)[C@H](O)[C@H]1O	u	50µM	n	1.7µM	u	n	u	x
CN(Cc1ccccc1)/[N+]([O-])=N/Oc1ccc([N+](=O)[O-])cc1[N+](=O)[O-]	x	u	x	n	x	x	x	x
SMILES	POLB inh	Pol iota inh	GLS inh	Pol kappa inh-1	Pol eta inh-1	KAT2A inh	POLI cherry-pick	Pol eta inh-2	others
O=C(O)c1ccccc1-c1ccccc1C(=O)Nc1ccc(F)cc1	n	n	n	n	n	n	x	x
COc1cc2c(C#N)c(N3CCCC3)nc(N)c2c(N)n1	u	8.9µM!	n	u	22µM	n	38	24
NS(=O)(=O)c1cc(C(=O)NC2CCSc3ccccc32)ccc1Cl (stereo not given)	0.32µM	1.3µM	u	0.79µM	n	u	0.6	0.6	PGK validate=0.15µM;Pol kappa inh-2=0.27
CC(C)CNc1ncnc2oc(-c3ccco3)c(-c3ccco3)c12	x	u	x	n	x	x	x	x
COc1cccc2c(C)nc(Nc3nc(CSc4nnc(C)s4)cc(=O)[nH]3)nc12	n	u	n	n	n	n	u	x
CC1=C(C(=O)O)N2C(=O)C(NC(=O)c3c(F)cccc3F)C2SC1 (stereo not given)	x	n	n	n	n	n	x	x
Cc1ccccc1OCC(=O)NCC(=O)OCC(=O)c1ccc(-c2ccccc2)cc1	x	n	x	n	x	x	x	x
COc1ccc(/C=C/C(=O)OCC(=O)NCc2ccco2)cc1OC	40µM	22µM	n	u	50µM	n	u	u
Cc1ccn2c(=O)nc(SCC(=O)NCc3ccccc3Cl)nc2c1	x	56µM	n	n	18µM	n	67	60	Pol kappa inh-2=27
Cc1ccc(-c2nc3scc(CCNC(=O)Cc4ccc(Cl)cc4)n3n2)cc1	n	n	n	n	n	n	x	x
CC(=O)OCC(NC(=O)C(Cc1ccccc1)NC(=O)OC(C)(C)C)C1OC(n2cc(F)c(=O)[nH]c2=O)C(OC(C)=O)C1OC(C)=O (stereo not given)	x	n	x	n	x	x	x	x
CCOC(=O)c1[nH]c2c(c1C)C(=O)CC(c1ccco1)C2 (stereo not given)	28µM	u	n	56µM	20µM	n	67	60

High-throughput results (PubChem BioAssay)
